Data on ten compounds can be found in PubChem BioAssay.

Experiment [1] is described as follows: inhibitors of TNFa-induced NFkB p65 translocation, primary screen, imaging, HUVEC, MLSMR starter and 10KST1 sets (AID 438;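 active = inhibition above 20% together with a positive visual image hit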;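 also: compound added about 3h40 before a 20 min TNFalpha stimulation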;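 as to inhibition: signal is the nuclear over cytoplasmic p65 intensity ratio per well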). The settings on record: HUVEC TNFa-induced p65 nuclear translocation; cell count: measured here: nuclei count (cytotoxicity indicator), at 2.08 µM; inhibition: at 2 µM, stronger effect = higher value, 0% TNFa-plus-vehicle, 100% no-TNFa wells.
Experiment [2] in a line: reduction of polyQ htt aggregates in cells – imaging, exon1htt(103Q)mCFP cells, high-content imaging, primary screen (AID 483;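 active = visual image review flags a hit and inhibition of aggregation exceeds 20%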;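 also: compound exposure lasted 3 days before fixation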;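 as to nuclei count: percent of the per-plate median nuclei count of sample wells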). The following applies: exon1htt(103Q)mCFP cell line, aggregate imaging, at 2 µM; inhibition of aggregation: stronger effect = higher value; nuclei count: measured here: cell count, toxicity.
Experiment [3] is described as follows: endothelial E-selectin expression blockers – imaging, HUVEC, immunofluorescence, MLSMR starter and 10KST1 sets, primary screen (AID 487;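 active = visually confirmed hit in the image check and inhibition above 20%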;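 as to inhibition: signal is fraction of cell area covered by stained E-selectin grains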;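 as to nuclei count: 100% = median nuclei count of all wells on the same plate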). The settings on record: HUVEC TNFalpha-induced E-selectin immunofluorescence imaging, at 2 µM; inhibition: stronger effect = higher value; nuclei count: measured here: cell number, toxicity.
Experiment [4] deals with Voltage-gated potassium channel subunit beta-2 (Rattus norvegicus) (UniProt P62483). The experiment is described as follows: inhibitors of rat Kvbeta2 reductase activity – biochemical, NADPH fluorescence, primary screen (AID 622;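 active = fluorescence slope higher than the sample average by over 3 SD, cut at about -0.22 in these data, passing the limit was not always enough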;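 also: slope of raw intensity against log time taken from 70 to 1610 s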). The following applies: recombinant KvBeta, 4-cyanobenzaldehyde reduction, at 10 µM, stronger effect = higher value.
Experiment [5] shares this target. The experiment is described as follows: enhancers of rat Kvbeta2 NADPH turnover – biochemical, NADPH fluorescence, primary screen (AID 623;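 active = NADPH fluorescence slope more negative than the mean of all samples by about 3 SD, 99.7% confidence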;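 also: fluorescence intensity change per second fitted from 20 to 320 s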). The settings on record: Recombinant KvBeta, NADPH fluorescence decrease slope, 10 min; at 10 µM; stronger effect = lower value.
Experiment [6] has as its target Alpha-2C adrenergic receptor (Homo sapiens) (UniProt P18825). The experiment is described as follows: compounds altering alpha2C-coupled GIRK flux – cell-based, HEK293 alpha2C/GIRK1/2, thallium flux, primary screen (AID 624).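 Also: slope of fluorescence ratio to pre-addition baseline per second over 15 to 24 s.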 The following applies: thallium flux BTC fluorescence, at 10 µM, actives lie on both sides.
Experiment [7] is described as follows: blockers of RIG-like receptor reporter activation – cell-based, Sendai virus stimulus, luciferase, 10K MLSCN set, TLR/RLR signaling modifier project, primary screen (AID 602276;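 active = inhibition at or above 50% at 10 µM; inactive = inhibition below 50%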;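 also: firefly luciferase from ISG56 promoter only with Renilla not read in this screen; 0% = Sendai virus plus DMSO and 100% = medium plus DMSO without virus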). The settings on record: HEK293 RL24 IRF3 luciferase reporter, at 10 µM, stronger effect = higher value.
Experiment [8] is described as follows: TLR3 IRF3 reporter activation blockers – cell-based, poly I:C stimulus, luciferase, 10K MLSCN set, primary screen (AID 602277;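 active = inhibition of the reporter signal at or above 50%; inactive = inhibition below 50%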). The following applies: HEK293-TLR3 RL24 IRF3 luciferase reporter, at 10 µM, stronger effect = higher value.

Each structure is given as a SMILES string. Calls of active or inactive are those of the source.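 The calls were made as follows, unless noted: active = fluorescence slope after compound addition differing from the mean of all screened samples at 99.7% confidence, in either direction; inactive = the rest.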

Voltage-gated potassium channel subunit beta-2 (Rattus norvegicus), sequence (P62483 whole entry, looked up): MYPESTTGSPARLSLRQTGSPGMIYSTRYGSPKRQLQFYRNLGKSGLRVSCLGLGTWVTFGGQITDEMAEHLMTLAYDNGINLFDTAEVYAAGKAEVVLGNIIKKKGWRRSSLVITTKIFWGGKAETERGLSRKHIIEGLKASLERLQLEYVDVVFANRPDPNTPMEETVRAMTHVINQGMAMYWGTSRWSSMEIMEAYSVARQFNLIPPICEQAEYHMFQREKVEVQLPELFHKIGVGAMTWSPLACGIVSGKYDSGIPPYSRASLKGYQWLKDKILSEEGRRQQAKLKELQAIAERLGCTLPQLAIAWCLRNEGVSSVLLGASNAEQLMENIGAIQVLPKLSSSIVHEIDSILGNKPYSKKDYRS
Alpha-2C adrenergic receptor (Homo sapiens), sequence (P18825 whole entry, looked up): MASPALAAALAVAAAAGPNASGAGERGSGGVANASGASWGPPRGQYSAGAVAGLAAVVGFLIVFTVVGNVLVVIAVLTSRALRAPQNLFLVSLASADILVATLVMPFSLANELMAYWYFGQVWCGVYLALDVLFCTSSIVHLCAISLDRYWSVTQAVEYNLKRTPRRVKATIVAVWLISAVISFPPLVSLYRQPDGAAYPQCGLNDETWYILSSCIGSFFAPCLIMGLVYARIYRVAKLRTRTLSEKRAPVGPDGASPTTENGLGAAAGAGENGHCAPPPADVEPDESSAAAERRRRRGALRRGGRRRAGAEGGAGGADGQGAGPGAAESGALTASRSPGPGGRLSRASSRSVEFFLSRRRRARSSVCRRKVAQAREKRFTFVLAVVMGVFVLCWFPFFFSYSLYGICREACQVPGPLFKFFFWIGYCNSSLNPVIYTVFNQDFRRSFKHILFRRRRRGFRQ

For the compound `Cc1cnc(C(=O)Nc2ccc(N3CCN(C(=O)OC(C)(C)C)CC3)cc2)cn1`, in experiment [1], the cell count was determined as 316. For the same compound, the inhibition was 8.7% (inactive) in experiment [1], -1.6% (inactive) in experiment [3], -2.13% (inactive) in experiment [7] and 6.1% (inactive) in experiment [8]. In addition, the inhibition of aggregation in experiment [2] was -7.1% (inactive). The nuclei count in experiment [2] was found to be 4.4%; in experiment [3], 93.1%. For the same compound, the fluorescence slope in experiment [4] was -0.636 (inactive). In addition, the NADPH fluorescence slope in experiment [5] is -3.5e-05 (inactive). Moreover, the slope in experiment [6] is 0.00617 (inactive).
For `NC(=O)c1cc(-c2ccccc2)nc(N2CCOCC2)n1`, the cell count in experiment [1] was 532. Moreover, the inhibition in experiment [1] is 6.7% (inactive); in experiment [3], 25.8% (inactive); in experiment [7], 8.52% (inactive); in experiment [8], 25.8% (inactive). For the same compound, in experiment [2], the inhibition of aggregation was -2.6% (inactive). For the same compound, the nuclei count was determined as 91% in experiment [2] and 92.5% in experiment [3]. In experiment [4], the fluorescence slope is -0.591 (inactive). Further, the NADPH fluorescence slope in experiment [5] is -4.3e-05 (inactive). Also, in experiment [6], the slope is 0.00656 (inactive).
As to `Cc1nc(N2CCN(c3ncccn3)CC2)c2oc3ccccc3c2n1`, the cell count in experiment [1] was found to be 583. The inhibition in experiment [1] was -8.7% (inactive); in experiment [3] it was -56.1% (inactive); in experiment [7] it was -3.03% (inactive); in experiment [8], -57.2% (inactive). The inhibition of aggregation in experiment [2] is 0.3% (inactive). The nuclei count in experiment [2] was 106%; in experiment [3] it was 104%. Besides, the fluorescence slope in experiment [4] is -0.432 (inactive). For the same compound, in experiment [5], the NADPH fluorescence slope was -1.4e-05 (inactive). In addition, the slope in experiment [6] is 0.00731 (inactive).
Consider `Cc1cccc(-n2ncc3c(N)ncnc32)c1`, for which the cell count in experiment [1] was found to be 622. Also, the inhibition is 9.1% (inactive) in experiment [1], -12.6% (inactive) in experiment [3], -20.5% (inactive) in experiment [7] and -80.6% (inactive) in experiment [8]. The inhibition of aggregation in experiment [2] is -51.6% (inactive). Moreover, the nuclei count in experiment [2] amounted to 6%; in experiment [3] it was 110%. In experiment [4], the fluorescence slope was -0.596 (inactive). The NADPH fluorescence slope in experiment [5] was -2.7e-05 (inactive). For the same compound, the slope in experiment [6] was 0.0039 (inactive).
Take `CC(C)(C)NC(=O)CN(C(=O)C1CSC(=O)C1)c1ccc2c(c1)OCCO2` (stereo not given): the cell count in experiment [1] was 612. The inhibition in experiment [1] is 2.9% (inactive); in experiment [3], 7.1% (inactive); in experiment [7], -11.9% (inactive); in experiment [8], -7.89% (inactive). In experiment [2], the inhibition of aggregation was 7.5% (inactive). The nuclei count in experiment [2] is 95.8%; in experiment [3] it was 108%. In addition, in experiment [4], the fluorescence slope was -0.362 (inactive). Moreover, the NADPH fluorescence slope in experiment [5] was -6.7e-05 (inactive). Further, in experiment [6], the slope was 0.00456 (inactive).
`COc1ccc(CCNC(=O)CC2COc3ccccc3O2)cc1OC` (stereo not given): the cell count in experiment [1] was 611. For the same compound, the inhibition in experiment [1] was -7.2% (inactive); in experiment [3], -28.9% (inactive); in experiment [7], 19.4% (inactive); in experiment [8], 20.3% (inactive). For the same compound, in experiment [2], the inhibition of aggregation was 25% (inactive). In addition, the nuclei count in experiment [2] and in experiment [3] was 115% in each case. In experiment [4], the fluorescence slope was -0.619 (inactive). Further, the NADPH fluorescence slope in experiment [5] was 2.1e-05 (inactive). Moreover, the slope in experiment [6] is 0.00334 (inactive).
As to `CCN1CCN(C(=O)c2cc3c(=O)n(C)c4ccccc4c3n2C)CC1`, the cell count in experiment [1] was 601. Moreover, the inhibition in experiment [1] was 20.7% (inactive); in experiment [3] it was -89.4% (inactive); in experiment [7], 2.73% (inactive); in experiment [8], 32.2% (inactive). In experiment [2], the inhibition of aggregation was -10.2% (inactive). In addition, the figures for the nuclei count in experiment [2] and in experiment [3] were 102% and 126%, respectively. Besides, in experiment [4], the fluorescence slope was -0.583 (inactive). Further, the NADPH fluorescence slope in experiment [5] was -1.9e-05 (inactive). For the same compound, in experiment [6], the slope was 0.00682 (inactive).
Turning to `CCOc1ccccc1Nc1nnc(SCC(=O)N2CCCC2)s1`, in experiment [1], the cell count came out at 655. Besides, the inhibition in experiment [1] is 1% (inactive); in experiment [3], -65.3% (inactive); in experiment [7], 4.86% (inactive); in experiment [8], 12.3% (inactive). For the same compound, the inhibition of aggregation in experiment [2] is 12.1% (inactive). Further, the results for the nuclei count in experiment [2] and in experiment [3] were 106% and 100%, respectively. For the same compound, the fluorescence slope in experiment [4] is -0.609 (inactive). Further, in experiment [5], the NADPH fluorescence slope was 1.4e-05 (inactive). Moreover, the slope in experiment [6] is 0.00607 (inactive).
Take `Cc1ccc(S(=O)(=O)NCCSc2nnnn2-c2ccc(C(N)=O)cc2)cc1`: the cell count in experiment [1] is 650. Moreover, the inhibition was -2.6% (inactive) in experiment [1], -14.3% (inactive) in experiment [3], -0.501% (inactive) in experiment [7] and 12.6% (inactive) in experiment [8]. The inhibition of aggregation in experiment [2] was 2.1% (inactive). Moreover, the nuclei count amounted to 115% in experiment [2] and 111% in experiment [3]. For the same compound, the fluorescence slope in experiment [4] is -0.564 (inactive). Also, the NADPH fluorescence slope in experiment [5] is 4.8e-06 (inactive). Besides, the slope in experiment [6] is 0.00721 (inactive).
As for `COc1ccc(CC(=O)OCn2nnc3ccccc3c2=O)cc1`, the cell count in experiment [1] was 423. Moreover, the inhibition is -7% (inactive) in experiment [1], -7.5% (inactive) in experiment [3], 12% (inactive) in experiment [7] and 16.4% (inactive) in experiment [8]. Also, the inhibition of aggregation in experiment [2] was -25.9% (inactive). Moreover, the nuclei count in experiment [2] came out at 120%; in experiment [3], 115%. Besides, in experiment [4], the fluorescence slope is -0.416 (inactive). In addition, the NADPH fluorescence slope in experiment [5] was -4.2e-05 (inactive). In addition, the slope in experiment [6] is 0.00601 (inactive).
